Screening data: PubChem BioAssay, National Center for Advancing Translational Sciences (NCATS)
Tb PFK block: qHTS Assay to Find Inhibitors of T. brucei phosphofructokinase | Potency, µM (highest dose often 57.5 µM), inactives show at the top dose activity, negative = inhibition, usual class: inhibitors | 330,000 tested, 0.17% active | T. brucei PFK, ADP-Glo luminescence | AID 485367, 2010;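 note: 0% = uninhibited 1x PFK enzyme wells and -100% = no-enzyme wells; nearly all actives have a fitted effect of over 60% in size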
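In TEA buffer at pH 8.0 with 5 mM MgCl2, enzyme (1.25 nM) converted F6P (0.5 mM) and ATP (0.1 mM) for 45 min at room temperature. ADP product was read by luciferase luminescence.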
GLS inhibitor: qHTS for Inhibitors of Glutaminase (GLS); 410,000 tested, 0.21% active; GLS enzymatic activity, qHTS titration; Glutaminase kidney isoform, mitochondrial (Homo sapiens), O94925; Potency, µM (doses to about 45.5 µM), for inactives: at the top dose activity change, negative = inhibition, most hits filed as inhibitors
Target sequence (O94925 whole entry, looked up, canonical isoform): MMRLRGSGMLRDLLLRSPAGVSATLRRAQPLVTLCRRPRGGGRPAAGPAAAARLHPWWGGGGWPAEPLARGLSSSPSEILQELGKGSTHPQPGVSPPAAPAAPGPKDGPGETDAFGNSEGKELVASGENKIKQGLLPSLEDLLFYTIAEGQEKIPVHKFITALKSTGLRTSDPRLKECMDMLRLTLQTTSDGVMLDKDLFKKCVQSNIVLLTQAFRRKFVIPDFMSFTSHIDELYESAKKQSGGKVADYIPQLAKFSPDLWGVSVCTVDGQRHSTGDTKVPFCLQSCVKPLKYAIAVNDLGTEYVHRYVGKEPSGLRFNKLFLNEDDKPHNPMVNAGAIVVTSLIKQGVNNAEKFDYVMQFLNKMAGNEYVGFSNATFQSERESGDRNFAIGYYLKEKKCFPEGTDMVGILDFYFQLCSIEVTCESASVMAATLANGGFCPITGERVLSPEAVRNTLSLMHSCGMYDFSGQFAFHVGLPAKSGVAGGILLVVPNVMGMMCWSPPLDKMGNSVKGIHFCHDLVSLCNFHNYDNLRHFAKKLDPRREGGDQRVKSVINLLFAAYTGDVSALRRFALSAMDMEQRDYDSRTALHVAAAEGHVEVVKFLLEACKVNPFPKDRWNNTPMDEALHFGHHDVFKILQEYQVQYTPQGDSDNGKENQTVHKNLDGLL
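Read-out is an Amplex red fluorescence increase coupled through glutamate oxidase and HRP, measured before and after 30 min room-temperature incubation. hKGA is in 45 mM KH2PO4 (pH 8.2) with 0.02% Tween-20; glutamine added as 1mM solution.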
PGK inhibitor: qHTS Assay to Find Inhibitors of Phosphoglycerate Kinase. PGK/GAPDH coupled, Kinase-Glo luminescence, 60 min. Potency, µM (top dose mostly 57.5 µM), without a hit: top-dose activity change, negative = inhibition, most hits filed as inhibitors. 380,000 tested, 0.043% active. AID 602233, 2012; note: nearly all actives have a fitted effect of over 60% in size
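Recombinant glycosomal PGK reaction used 1,3-bisphosphoglycerate generated in-well by GAPDH (100nM final) in 100mM TEA pH 7.6, 5mM MgCl2, 0.01% Tween-20. After 60 minutes at room temperature, ATP was read by Kinase-Glo Plus luminescence end-point.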
B2AR arrestin: qHTS assay of beta-arrestin-biased ligands of beta2-adrenergic receptor; AID 492947, 2010; beta-arrestin recruitment to beta2AR, cell-based reporter; Beta-2 adrenergic receptor (Homo sapiens), P07550; Potency, µM (top dose mostly 46.1 µM), for inactives: at the top dose activation, most hits filed as activators; 330,000 tested, 0.02% active;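 note: 0% = DMSO controls and full agonism = EC100 isoproterenol or metaproterenol; nearly all actives have a fitted effect of over 65% in size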
BCR signal inh: qHTS Assay to Find Inhibitors of Chronic Active B-Cell Receptor Signaling; ABC-DLBCL IkBa-CBG/CBR reporter, luminescence ratio, 4 h; Potency, µM (series often up to 46.1 µM), for inactives: at the highest dose activity change, negative = inhibition, most hits filed as inhibitors; 340,000 tested, 0.05% active; AID 493014, 2011; active = well fitted inhibition curve with a large enough effect in the signal ratio, with a control signal flat, not every such curve was filed as active; inconclusive = small, poorly fitted or top-dose-only effect, or effect the other way, or a change in a side signal; the % refers to the signal ratio;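 note: plate controls were basal doxycycline-induced cells for no effect and cells given 10 µM MG132 for full effect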
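TMD8 ABC-DLBCL cells carrying doxycycline-inducible green luciferase fused to IkappaBalpha plus unfused red luciferase were exposed to compounds (up to 46 uM) for 4 hrs at 37C. Activity came from the overlap-corrected green/red luminescence ratio.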
Pin1 inhibitor: qHTS Assay to Find Inhibitors of Pin1; Pin1 FP peptide displacement, HiFluor488, 10 min; 390,000 tested, 0.009% active; Peptidyl-prolyl cis-trans isomerase NIMA-interacting 1 (Homo sapiens), Q13526; Potency, µM (series often up to 115 µM), for the others: at the top dose activity, negative = inhibition, usual class: inhibitors; AID 504891, 2011; active = well fitted inhibition curve with a large enough effect in the polarisation, with a control signal flat, not every such curve was filed as active; inconclusive = small, poorly fitted or top-dose-only effect, or effect the other way, or a change in a side signal; inactive = no such curve, though single readings can be large or run the other way; the % refers to the polarisation
An asterisk follows results filed as active; i = inactive; u = inconclusive; x = no result given; ! = a repeat was not active. Most compounds without a hit are left out; they make up all but 0.42% or so of the library. Unless noted, calls come from the whole dose curve; as a rule, active = well fitted curve in the direction sought with a large enough effect; inconclusive = small, poorly fitted or top-dose-only effect, or another doubt; inactive = no such curve, though single readings can be large; an effect the other way counts as inactive or inconclusive. Unless noted, % is set by controls: 0 for no effect and ±100 for the full control effect; potency is the fitted concentration of half-maximal effect.

SMILES	Tb PFK block	GLS inhibitor	PGK inhibitor	B2AR arrestin	BCR signal inh	Pin1 inhibitor
Cc1c(C)c2ccc(OCC(=O)N[C@@H](Cc3ccccc3)C(=O)O)cc2oc1=O	1%	16µM*	i	0%	14%	-12%
COc1ccccc1NC(=O)Cc1noc(CSc2cc(C)c3ccccc3n2)n1	-2%	0%	10%	0%	u	u
COc1ccc(-c2nc3ccccc3n2Cc2ccccc2)cc1COc1ccc(NC(C)=O)cc1	x	x	x	x	x	14%
Cc1ccc(O)c(N=Nc2ccccc2)n1	x	18%	16µM*	x	x	2%
c1coc(-c2nc(-c3ccco3)c(-c3ccco3)nc2-c2ccco2)c1	u	13µM*	u	0%	1%	u
CCC1CCCCN1CC(=O)Nc1cc(C)nn1-c1nc(C)cc(C)n1 (stereo not given)	-6%	5%	-8%	35µM*	u	2%
COc1ccc2cc(C(=O)N/N=C/c3sc4ccccc4c3O)ccc2c1	1%	9%	i	-1%	u	u
O=C(CSc1nc2ccccc2n1CCc1ccccc1)c1ccc(O)c(O)c1	-24%	102%	7.9µM*	0%	1%	x
C/C=C(/C(=C/C)c1ccc(O)cc1)c1ccc(O)cc1	0%	32%	-2%	1.5µM*	-6%	-10%
CSc1nc(N(CCO)CCO)c2sc3nc(-c4ccco4)c4c(c3c2n1)CCC4	u	7.1µM*	u	0%	7%	u
CCOc1cc(/C=N/NC(=O)c2ccc(-c3csc(Nc4ccc(C)cc4)n3)cc2)ccc1OCC(=O)O	u	u	13µM*	0%	u	x
CCOc1ccc(C2=Nn3c(nnc3-c3ccc(OC)cc3)SC2)cc1	2%	3%	-1%	0%	13µM*	u
CC1=C(C#N)C(=O)N(C2CCS(=O)(=O)C2)C(=O)/C1=C\c1ccco1 (stereo not given)	15µM*	x	x	0%	12%	x
O=C(CNS(=O)(=O)c1ccc([N+](=O)[O-])cc1)N/N=C\c1ccc(O)cc1	-2%	19%	x	0%	2%	6%
CCC(=O)OCCNc1cc(Sc2nc3ccccc3s2)c2nonc2c1[N+](=O)[O-]	2.7µM*	u	-8%	0%	-13%	u
Cc1ccc(C2=C(O)C(=O)C(c3ccc(C)cc3)=C(O)C2=O)cc1	x	5%	-5%	x	x	-19%
COc1cc(/C=C/C(=O)OCC(=O)c2ccc(OC(F)F)cc2)ccc1O	0%	11µM*	-5%	0%	3%	66%
O=C(CSc1nc2ccccc2n1CCc1ccccc1)N1CCOCC1	12%	-14%	-9%	-1%	u	-4%
CCc1ccccc1NC(=O)Cn1c(=O)n(-c2ccc(CC(=O)NCC3CCCO3)cc2)c(=O)c2ccccc21 (stereo not given)	-5%	-1%	6%	0%	-1%	-2%
Cc1ccccc1-c1nc2c3ccccc3nc(=S)n2[nH]1	-7%	-16%	-8%	10µM*	u	21%
COc1ccc(CN(Cc2ccccc2)C(=O)c2ccccc2O)cc1COc1ccc(NC(C)=O)cc1	x	x	x	x	x	17%
Cc1ccc(C(=O)/C=C/C(=O)c2ccc(C)cc2)cc1	-25%	2.8µM*	i	-1%	2%	5%
O=C(COC(=O)C1CC2C=CC1C2)NCc1ccc(F)cc1 (stereo not given)	-3%	5%	8%	-1%	-4%	3%
CCCCSc1n[nH]c(=S)c2nc[nH]c12	x	u	-7%	x	x	-2%
Nc1ccc2nc(-c3ccc(Cl)cc3)[nH]c2c1	u	9%	-7%	-1%	29%	7%
SMILES	Tb PFK block	GLS inhibitor	PGK inhibitor	B2AR arrestin	BCR signal inh	Pin1 inhibitor
Cc1c(C)c2ccc(OCC(=O)NC(Cc3ccc(Cl)cc3)C(=O)O)cc2oc1=O (stereo not given)	3%	19%	-3%	0%	0%	0%
Cn1c(NNC(=O)C(c2ccccc2)c2ccccc2)cc(=O)n(C)c1=O	-8%	8.9µM*	2%	1%	u	1%
COCC1=C(C(=O)OC(C)OC(=O)OC(C)C)N2C(=O)C(NC(=O)/C(=N/OC)c3csc(N)n3)[C@H]2SC1 (stereo not given in full)	x	-2%	x	x	x	x
COc1ccc(S(=O)(=O)N2CCN(C(=O)C3COc4ccccc4O3)CC2)cc1 (stereo not given)	27µM*	u	u	0%	1%	u
Nc1nc(-c2ccco2)c(-c2ccco2)s1	u	-1%	-4%	0%	u	u
O=[N+]([O-])c1cc(Cc2ccccc2)cc(C=Nc2ccc(N3CCOCC3)cc2)c1O	-5%	u	-1%	0%	-3%	u
COc1cccc(C(=O)Nc2sc3c(c2C#N)CCN(C(C)=O)C3)c1	4%	3%	i	0%	20µM*	35%
Cc1cccc(Cn2c(=O)n(-c3ccc(CC(=O)NCc4ccco4)cc3)c(=O)c3sccc32)c1	0%	12%	-8%	-1%	5µM*	24%
Cc1cc(Cl)ccc1OCc1n[nH]c(=S)n1C1CCCCC1	2%	u	i	0%	10%	u
Cc1ccc(/C=C/C(=O)c2nc3ccccc3[nH]2)cc1	-4%	0%	1%	8%	13µM*	12%
CCOc1cccc(OCCCOc2ccccc2)c1	3%	0%	-2%	-1%	u	-6%
Cc1ccc(/C=C/C(=O)c2ccc(C)cc2)cc1	0%	5%	-7%	0%	-6%	2%
CC1=NN(C(N)=S)C(=O)C1N=Nc1ccccc1 (stereo not given)	-5%	3%	-4%	1.4µM*	u	7%
COc1ccc(C2=Nn3c(nnc3-c3ccccc3)SC2)cc1OC	4%	-6%	-5%	0%	u	-1%
COc1ccccc1-c1nnc(Nc2nc3c(OC)cccc3s2)o1	12%	-4%	-5%	0%	u	27%
Cc1c(P(=S)(c2ccccc2)c2ccccc2)c2ccccc2n1CCc1ccccc1	x	x	x	x	x	-3%
c1ccc2c(c1)Nc1ccncc1S2	0%	10µM*	-3%	0%	u	-5%
O=C1CCc2cc(S(=O)(=O)Nc3ccc4ccccc4c3)ccc2N1	x	x	x	x	x	0%
COc1ccc(C2N(Cc3ccccc3)C(=O)c3ccccc3N2C)cc1COc1ccc(NC(C)=O)cc1 (stereo not given)	x	x	x	x	x	24%
CCC(C)c1ccccc1O (stereo not given)	0%	-4%	0%	0%	2%	1%
Cc1ccc(NC(=O)CN2C(=O)S/C(=C/c3ccc(-c4cccc(C(=O)O)c4)o3)C2=O)cc1	u	u	10µM*	0%	u	u
CCCCC1C(=O)CC[C@H]2[C@@H]1CC(=O)[C@@H]2C/C=C\CCCC(=O)O (stereo not given in full)	-1%	-3%	-9%	-1%	21µM*	-5%
